PubChem BioAssay (EPA / NIEHS)
Results filed as inconclusive are left out. Activity calls are given as the source filed them. How the source made its calls: active means hit-call score of the fitted dose curve at least 0.9, where 1 is the maximum; inconclusive means response in the unintended direction; inactive means score below 0.9.

The molecules below were run on alkyl and aryl transferase (GSTA2), GSTA2 (gene 2939) (assay: CLD_GSTA2_48hr: CellzDirect (CLD) Gene Expression Assay for alkyl and aryl transferase (GSTA2) at 48 hours (AID 2283708)).
Description: CLD_48hr is a cell-based, multiplexed-readout assay that uses hepatocyte, a human liver primary cell, with measurements taken at 48 hours after chemical dosing in a 96-well plate.CLD_GSTA2_48hr is one of 16 assay component(s) measured or calculated from the CLD_48hr assay. It is designed to make measurements of mRNA induction, a form of inducible reporter, as detected with chemiluminescence signals by Quantitative Nuclease Protection Assay (qNPA) technology.Data from the assay component CLD_GSTA2_48hr was analyzed at the endpoint, CLD_GSTA2_48hr, in the positive analysis fitting direction relative to DMSO as the negative control and baseline of activity. Using a type of inducible reporter, gain-of-signal activity can be used to understand changes in the reporter gene as they relate to the gene GSTA2. Furthermore, this assay endpoint can be referred to as a primary readout. To generalize the intended target to other relatable targets, this assay endpoint is annotated to the transferase intended target family, where subfamily is alkyl and aryl transferase.
Human hepatocyte cultures were treated daily for two consecutive days with fresh dosing solutions containing appropriate concentrations of the 320 ToxCast chemicals (chemical identities were blinded to CellzDirect and other ToxCast collaborators), vehicle control (0.2% DMSO), and positive control inducers as summarized in Table 1. […] These replicate data, coupled with internal replicates designed within the blinded ToxCast chemical library, provided additional data to evaluate interindividual differences between hepatocyte preparations and their potential impact on chemical profiles.Cell morphology and integrity were evaluated using phase-contrast microscopy as an indicator of hepatocyte cell health (Tyson & Green, 1987). Cultures for each treatment group (i.e., media, vehicle [0.2% DMSO], positive control inducers [multiple concentrations], and the ToxCast chemicals [multiple concentrations]) were observed and cell morphology was assessed relative to vehicle control cultures at each harvest time point (0, 6, 24, or 48 h). […] Images were evaluated at the conclusion of the study to assess changes in cell integrity and account for the effects of chemical exposure on uncharacteristic changes in concentration-dependent gene expression profiles. The results from these determinations of apparent cytotoxicity were annotated (yes/no) alongside the corresponding qNPA data for reference.At the conclusion of each treatment period, hepatocyte cultures (96-well) were washed with 1 volume of HBSS, lysed by addition of 25 ul ArrayPlate lysis buffer (HTG, Tucson, AZ), and 70 ul/well of Denaturation Oil, denatured by incubation at 95C for 10 min, and frozen at approximately -70C until analysis by nuclease protection assay (qNPA) (Roberts et al., 2007). For qNPA analysis, cell lysates were thawed at 50C for approximately 30 min, qNPA probes were added, and samples were incubated at 95C for 10 min to begin the detection process by denaturing the target RNA, dissociating the duplexes and secondary structure hybridization. At the conclusion of the hybridization period, S1 nuclease reagent was added to each sample to digest all nonprotected nucleotides at 50C for 60-90 min. At the conclusion of the S1 nuclease digestions, all reactions were stopped by transfer of all the samples to fresh plates containing stop solution and incubated at 95C for 15 min to deactivate the enzyme, dissociate the mRNA/ DNA probe heterodimers, and hydrolyze the resulting single stranded mRNA, leaving a stoichiometric amount of single-stranded DNA nuclease protection probe, unmodified in sequence, as the only intact oligonucleotide left in the sample. Neutralization solution was subsequently applied to cooled (room temperature) plates, and samples were transferred to ArrayPlates for overnight incubations at 50Cto allow probes to be captured onto programmed locations on the ArrayPlates. […]

SMILES | outcome | AC50
CON=C(C(=O)OC)c1ccccc1CON=C(C)c1cccc(C(F)(F)F)c1 | inactive | –
FC(F)C(F)(F)OCC(Cn1cncn1)c1ccc(Cl)cc1Cl (stereo not given) | inactive | –
CCc1cccc(CC)c1N(COC)C(=O)CCl | – | 32.1 µM (active)
CC(C)[C@H](C(=O)O[C@H](C#N)c1cccc(Oc2ccccc2)c1)c1ccc(Cl)cc1 | inactive | –
CCOP(=S)(OCC)Oc1cc(C)nc(C(C)C)n1 | inactive | –
C#CCC1=C(C)C(OC(=O)C2C(C=C(C)C)C2(C)C)CC1=O (stereo not given) | inactive | –
CNC(=O)Oc1cccc2c1OC(C)(C)O2 | inactive | –
CCCCOC(=O)c1ccccc1C(=O)O | inactive | –
CSC1=N[C@@](C)(c2ccccc2)C(=O)N1Nc1ccccc1 | inactive | –
CCc1cccc(C)c1N(C(=O)CCl)C(C)COC (stereo not given) | inactive | –
CN(C)NC(=O)CCC(=O)O | inactive | –
CCOP(=O)(SC(C)CC)N1CCSC1=O (stereo not given) | inactive | –
CCCCN(CC)c1c([N+](=O)[O-])cc(C(F)(F)F)cc1[N+](=O)[O-] | inactive | –
COc1cc(OC)nc(Sc2cccc(Cl)c2C(=O)O)n1 | inactive | –
CCCOCC(=Nc1ccc(Cl)cc1C(F)(F)F)n1ccnc1 | – | 20 µM (active)
CC(C)=CC1C(C(=O)OCN2C(=O)C3=C(CCCC3)C2=O)C1(C)C (stereo not given) | inactive | –
C[N+]1(C)CCCCC1 | inactive | –
COP(=O)(OC)OC(Br)C(Cl)(Cl)Br (stereo not given) | inactive | –
C#CC(C)(C)NC(=O)c1cc(Cl)cc(Cl)c1 | inactive | –
CCOP(=S)(OCC)OC(Cl)C(Cl)(Cl)Cl (stereo not given) | inactive | –

SMILES | outcome | AC50
CN(C)[C@@H]1C(=O)C(C(N)=O)=C(O)[C@@]2(O)C(=O)C3=C(O)c4c(O)cccc4[C@@](C)(O)[C@H]3[C@H](O)[C@@H]12 | inactive | –
CC(C)N(C(=O)SCC(Cl)=C(Cl)Cl)C(C)C | inactive | –
Nc1c(Cl)cc([N+](=O)[O-])cc1Cl | inactive | –
COP(=O)(OC)C(O)C(Cl)(Cl)Cl (stereo not given) | inactive | –
CC(=NC#N)N(C)Cc1ccc(Cl)nc1 | inactive | –
CCOP(=S)(OCC)Oc1ccc2c(C)c(Cl)c(=O)oc2c1 | inactive | –
S=C1NCCN1 | inactive | –
CCCCOC(=O)[C@@H](C)Oc1ccc(Oc2ccc(C#N)cc2F)cc1 | inactive | –
CNC(=O)ON=C(SC)C(=O)N(C)C | inactive | –
COc1ccc(C(=CC(=O)N2CCOCC2)c2ccc(Cl)cc2)cc1OC | – | 32.2 µM (active)
CSc1nc(NC(C)C)nc(NC(C)C)n1 | inactive | –
CC1=NNC(=O)N(/N=C/c2cccnc2)C1 | inactive | –
COP(=O)(OC)SCn1c(=O)oc2cc(Cl)cnc21 | inactive | –
Cc1cc(C2CC2)nc(Nc2ccccc2)n1 | inactive | –
COc1cccc(C(=O)NN(C(=O)c2cc(C)cc(C)c2)C(C)(C)C)c1C | inactive | –
CCC(CC)Nc1c([N+](=O)[O-])cc(C)c(C)c1[N+](=O)[O-] | inactive | –
CCC(=NOC/C=C/Cl)C1=C(O)CC(C2CCOCC2)CC1=O (stereo not given) | inactive | –
Nc1nc(N)nc(NC2CC2)n1 | inactive | –
N#CSCSC#N | inactive | –
C=C(C)[C@H]1Cc2c(ccc3c2O[C@@H]2COc4cc(OC)c(OC)cc4[C@@H]2C3=O)O1 | – | 0.66 µM (active)
